Source: PubChem BioAssay
The source made the active and inactive calls.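 Rule for the calls, unless noted: active = fluorescence slope after compound addition differing from the mean of all screened samples at 99.7% confidence, in either direction; inactive = the rest.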

Assays:
[1] = inhibitors of TNFa-induced NFkB p65 translocation, primary screen, imaging, HUVEC, MLSMR starter and 10KST1 sets (AID 438;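 active = inhibition above 20% together with a positive visual image hit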;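 note: compound added about 3h40 before a 20 min TNFalpha stimulation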;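 for inhibition: signal is the nuclear over cytoplasmic p65 intensity ratio per well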); details: HUVEC TNFa-induced p65 nuclear translocation; cell count: measured here: nuclei count (cytotoxicity indicator), at 2.08 µM; inhibition: at 2 µM, stronger effect = higher value, 0% TNFa-plus-vehicle, 100% no-TNFa wells
[2] = reduction of polyQ htt aggregates in cells – imaging, exon1htt(103Q)mCFP cells, high-content imaging, primary screen (AID 483;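 active = visual image review flags a hit and inhibition of aggregation exceeds 20%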;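 note: compound exposure lasted 3 days before fixation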;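 for nuclei count: percent of the per-plate median nuclei count of sample wells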); details: exon1htt(103Q)mCFP cell line, aggregate imaging, at 2 µM; inhibition of aggregation: stronger effect = higher value; nuclei count: measured here: cell count, toxicity
[3] = endothelial E-selectin expression blockers – imaging, HUVEC, immunofluorescence, MLSMR starter and 10KST1 sets, primary screen (AID 487;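 active = visually confirmed hit in the image check and inhibition above 20%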;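 for inhibition: signal is fraction of cell area covered by stained E-selectin grains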;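 for nuclei count: 100% = median nuclei count of all wells on the same plate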); details: HUVEC TNFalpha-induced E-selectin immunofluorescence imaging, at 2 µM; inhibition: stronger effect = higher value; nuclei count: measured here: cell number, toxicity
[4] = target: Voltage-gated potassium channel subunit beta-2 (Rattus norvegicus) (UniProt P62483); assay: inhibitors of rat Kvbeta2 reductase activity – biochemical, NADPH fluorescence, primary screen (AID 622;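 active = fluorescence slope higher than the sample average by over 3 SD, cut at about -0.22 in these data, passing the limit was not always enough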;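 note: slope of raw intensity against log time taken from 70 to 1610 s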); details: recombinant KvBeta, 4-cyanobenzaldehyde reduction, at 10 µM, stronger effect = higher value
Voltage-gated potassium channel subunit beta-2 (Rattus norvegicus), sequence (P62483 whole entry, looked up): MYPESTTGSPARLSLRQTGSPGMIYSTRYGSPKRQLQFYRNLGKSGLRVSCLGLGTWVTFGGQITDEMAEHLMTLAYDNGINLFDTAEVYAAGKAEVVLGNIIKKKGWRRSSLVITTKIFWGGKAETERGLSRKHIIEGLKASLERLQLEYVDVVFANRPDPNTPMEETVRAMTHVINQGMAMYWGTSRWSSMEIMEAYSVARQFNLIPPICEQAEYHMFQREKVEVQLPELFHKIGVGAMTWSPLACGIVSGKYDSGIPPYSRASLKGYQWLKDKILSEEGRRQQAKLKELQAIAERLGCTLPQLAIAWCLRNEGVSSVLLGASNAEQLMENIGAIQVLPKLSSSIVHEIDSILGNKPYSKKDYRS

[5] = target: Voltage-gated potassium channel subunit beta-2 (Rattus norvegicus) (UniProt P62483); assay: enhancers of rat Kvbeta2 NADPH turnover – biochemical, NADPH fluorescence, primary screen (AID 623;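 active = NADPH fluorescence slope more negative than the mean of all samples by about 3 SD, 99.7% confidence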;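 note: fluorescence intensity change per second fitted from 20 to 320 s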); details: Recombinant KvBeta, NADPH fluorescence decrease slope, 10 min; at 10 µM; stronger effect = lower value
[6] = target: Alpha-2C adrenergic receptor (Homo sapiens) (UniProt P18825); assay: compounds altering alpha2C-coupled GIRK flux – cell-based, HEK293 alpha2C/GIRK1/2, thallium flux, primary screen (AID 624); details: thallium flux BTC fluorescence, at 10 µM, actives lie on both sides;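 note: slope of fluorescence ratio to pre-addition baseline per second over 15 to 24 s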
Alpha-2C adrenergic receptor (Homo sapiens), sequence (P18825 whole entry, looked up): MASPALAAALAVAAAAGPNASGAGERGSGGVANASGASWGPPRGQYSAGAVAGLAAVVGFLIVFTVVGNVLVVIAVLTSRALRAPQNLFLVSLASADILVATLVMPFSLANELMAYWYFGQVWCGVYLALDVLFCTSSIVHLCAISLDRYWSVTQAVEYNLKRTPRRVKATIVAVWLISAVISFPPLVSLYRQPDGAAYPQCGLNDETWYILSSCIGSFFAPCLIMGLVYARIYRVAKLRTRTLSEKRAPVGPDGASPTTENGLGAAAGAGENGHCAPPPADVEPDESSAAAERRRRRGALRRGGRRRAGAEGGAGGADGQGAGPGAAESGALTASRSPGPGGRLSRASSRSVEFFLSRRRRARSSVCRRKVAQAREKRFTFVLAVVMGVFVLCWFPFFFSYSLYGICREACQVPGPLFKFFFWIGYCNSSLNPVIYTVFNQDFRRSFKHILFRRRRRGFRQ

[7] = blockers of RIG-like receptor reporter activation – cell-based, Sendai virus stimulus, luciferase, 10K MLSCN set, TLR/RLR signaling modifier project, primary screen (AID 602276;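 active = inhibition at or above 50% at 10 µM; inactive = inhibition below 50%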;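 note: firefly luciferase from ISG56 promoter only with Renilla not read in this screen; 0% = Sendai virus plus DMSO and 100% = medium plus DMSO without virus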); details: HEK293 RL24 IRF3 luciferase reporter, at 10 µM, stronger effect = higher value
[8] = TLR3 IRF3 reporter activation blockers – cell-based, poly I:C stimulus, luciferase, 10K MLSCN set, primary screen (AID 602277;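 active = inhibition of the reporter signal at or above 50%; inactive = inhibition below 50%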); details: HEK293-TLR3 RL24 IRF3 luciferase reporter, at 10 µM, stronger effect = higher value

Row | SMILES | cell count [1] | inhibition [1] | inhibition of aggregation [2] | nuclei count [2] | inhibition [3] | nuclei count [3] | fluorescence slope [4] | NADPH fluorescence slope [5] | slope [6] | inhibition [7] | inhibition [8]
1 | O=C(Nc1ccc(N2C(=O)C3C4C=CC(C4)C3C2=O)cc1)Nc1nncs1 (stereo not drawn) | 668 | -9.8% (inactive) | 4.9% (inactive) | 92% | -77.5% (inactive) | 125% | -0.579 (inactive) | 6.4e-08 (inactive) | 0.0068 (inactive) | 2.97% (inactive) | -2% (inactive)
2 | C=COC(=O)CSc1snc(SCC(=O)OC)c1C#N | 300 | -6.3% (inactive) | 11.1% (inactive) | 102% | -31.9% (inactive) | 88.9% | -0.581 (inactive) | -4.2e-06 (inactive) | 0.00524 (inactive) | 15.5% (inactive) | 18.4% (inactive)
3 | CS(=O)(=O)N(CC(=O)NCc1ccncc1)Cc1ccc(Cl)cc1 | 614 | 8.7% (inactive) | -13.4% (inactive) | 107% | -83.3% (inactive) | 121% | -0.471 (inactive) | -1.2e-06 (inactive) | 0.00437 (inactive) | 17.3% (inactive) | 18% (inactive)
4 | Cc1nnc(SCC(=O)Nc2cc(C(F)(F)F)ccc2N2CCOCC2)o1 | 271 | 0.2% (inactive) | 16.1% (inactive) | 99.1% | -2.6% (inactive) | 95.1% | -0.379 (inactive) | -3.9e-07 (inactive) | 0.00303 (inactive) | 10.8% (inactive) | 32.5% (inactive)
5 | CC(C)Cn1c(=O)c(C(=O)Nc2ccccc2S(N)(=O)=O)c(O)c2ccccc21 | 740 | -1% (inactive) | -9.5% (inactive) | 99.4% | 60.6% (active) | 92.3% | -0.393 (inactive) | -3.1e-05 (inactive) | 0.00741 (inactive) | -1.36% (inactive) | -18.4% (inactive)
6 | CCOCCOc1nc2c(c(=O)n(C)c(=O)n2C)n1Cc1ccc(C)cc1 | 830 | 2.3% (inactive) | -33.5% (inactive) | 102% | -35.1% (inactive) | 114% | -0.46 (inactive) | 5.4e-05 (inactive) | 0.00568 (inactive) | -11.5% (inactive) | -21.6% (inactive)
7 | O=C(O)C1CCCN(S(=O)(=O)c2ccc(Cl)s2)C1 (stereo not drawn) | 609 | -7.1% (inactive) | 13.3% (inactive) | 88.8% | -43.3% (inactive) | 116% | -0.558 (inactive) | -2.9e-05 (inactive) | 0.00655 (inactive) | 10.1% (inactive) | 33.8% (inactive)
8 | Cc1ccc(CCNC(=O)C2CCC(=O)N2C2CCCC2)cc1 (stereo not drawn) | 703 | -1.3% (inactive) | 6.9% (inactive) | 97.5% | 16.9% (inactive) | 97.7% | -0.493 (inactive) | -4.7e-05 (inactive) | 0.0072 (inactive) | 1.44% (inactive) | 10.9% (inactive)
9 | CCOC(=O)c1cccnc1SCC(=O)NC(C)CC (stereo not drawn) | 689 | -22.4% (inactive) | 23.4% (inactive) | 99.8% | -54.6% (inactive) | 119% | -0.469 (inactive) | -0.0001 (inactive) | 0.006 (inactive) | 7.9% (inactive) | 17.7% (inactive)
10 | CCCn1c(O)c(CN2CCCC(C)C2)c(C)c(C#N)c1=O (stereo not drawn) | 673 | -16.4% (inactive) | 2.6% (inactive) | 91.2% | -59.7% (inactive) | 113% | -0.472 (inactive) | -2.9e-05 (inactive) | 0.00503 (inactive) | 13.3% (inactive) | 22.1% (inactive)
11 | CCOc1ccccc1C(=O)N1CCN(c2cccc(Cl)c2)CC1 | 460 | 24.4% (active) | -20.9% (inactive) | 4% | -294% (inactive) | 104% | -0.614 (inactive) | -5.4e-05 (inactive) | 0.00344 (inactive) | 9.54% (inactive) | 87.8% (active)
12 | Cc1ccc(O)c(C(CC(=O)N2CCCC2)c2ccccc2)c1 (stereo not drawn) | 478 | 1.6% (inactive) | 4.1% (inactive) | 103% | -33% (inactive) | 114% | -0.35 (inactive) | -4.7e-05 (inactive) | 0.00552 (inactive) | 3.98% (inactive) | 16.5% (inactive)
13 | Cn1c(NC(=O)c2cccc(Cn3cc(Cl)cn3)c2)nc2ccccc21 | 778 | -2.9% (inactive) | -32.7% (inactive) | 104% | -61.1% (inactive) | 113% | -0.548 (inactive) | -1.6e-05 (inactive) | 0.00464 (inactive) | -25.1% (inactive) | -112% (inactive)
14 | Cn1c(=O)c2c(nc(NCCCO)n2C/C=C/c2ccccc2)n(C)c1=O | 401 | -1.8% (inactive) | 1.8% (inactive) | 112% | -45.2% (inactive) | 153% | -0.336 (inactive) | 9.8e-06 (inactive) | 0.004 (inactive) | 22.3% (inactive) | 34.2% (inactive)
15 | Cc1ccc(-c2nnc(N3CCN(C(=O)CN4C(=O)c5ccccc5C4=O)CC3)c3ccccc23)cc1 | 375 | 10.2% (inactive) | -15.9% (inactive) | 109% | -158% (inactive) | 133% | -0.468 (inactive) | -5.9e-05 (inactive) | 0.00522 (inactive) | 8.25% (inactive) | 12.9% (inactive)
16 | CCCCOc1ccccc1C1C(C(N)=O)=C(C)Nc2nnnn21 (stereo not drawn) | 279 | -4.7% (inactive) | 0.7% (inactive) | 88.7% | -56% (inactive) | 97.9% | -0.459 (inactive) | 2.7e-05 (inactive) | 0.0066 (inactive) | 17.4% (inactive) | 27.7% (inactive)
17 | O=C(Nc1ccccn1)N1CCOCC1 | 319 | 9.3% (inactive) | 10.6% (inactive) | 95.2% | -70.8% (inactive) | 114% | -0.303 (inactive) | -5e-05 (inactive) | 0.00596 (inactive) | 1.79% (inactive) | 0.112% (inactive)
18 | CCN(CC)CCn1c(OC)cc(=O)[nH]c1=O | 411 | 5.3% (inactive) | -27.5% (inactive) | 108% | -137% (inactive) | 114% | -0.503 (inactive) | 1.6e-06 (inactive) | 0.00433 (inactive) | 10.7% (inactive) | 18.4% (inactive)
19 | COc1ccc2c(CC(=O)Nc3nnc(C4CC4)s3)coc2c1 | 286 | -15.7% (inactive) | 7.5% (inactive) | 105% | -13.2% (inactive) | 111% | -0.482 (inactive) | -0.000211 (inactive) | 0.00533 (inactive) | 9.99% (inactive) | 14.7% (inactive)
20 | Cc1nn(-c2ccc(F)cc2)c2c1cc(C#N)c1nc3ccccc3n12 | 664 | 9.6% (inactive) | 29.9% (inactive) | 69.3% | 2.3% (inactive) | 102% | -0.000912 (active) | 1.1e-05 (inactive) | 0.00318 (inactive) | 9.91% (inactive) | 23.6% (inactive)
21 | CCS(=O)(=O)N1CCC(C(=O)NC2CCCCCCC2)CC1 | 649 | -9.4% (inactive) | -9.5% (inactive) | 104% | -113% (inactive) | 128% | -0.378 (inactive) | 1.4e-05 (inactive) | 0.00549 (inactive) | -13% (inactive) | -6.47% (inactive)
22 | Cc1ccc(C)c(NC(=O)CC(NCCCN2CCOCC2)C(=O)O)c1 (stereo not drawn) | 494 | -13.6% (inactive) | 2.6% (inactive) | 71.5% | -34.4% (inactive) | 81.2% | -0.512 (inactive) | 3.9e-05 (inactive) | 0.00589 (inactive) | 19.6% (inactive) | 20.7% (inactive)
23 | Cc1ccc2nsnc2c1S(=O)(=O)N(Cc1cc2cccc(C)c2[nH]c1=O)CC1CCCO1 (stereo not drawn) | 641 | 2.6% (inactive) | 6.3% (inactive) | 108% | 42.1% (inactive) | 92.6% | -0.578 (inactive) | -6.5e-05 (inactive) | 0.00367 (inactive) | 32.9% (inactive) | 18.9% (inactive)
24 | CCOc1cc2[nH]c(=O)n(CCCCC(=O)NCc3ccco3)c(=O)c2cc1OCC | 394 | -17.9% (inactive) | -0.5% (inactive) | 117% | -41.6% (inactive) | 110% | -0.508 (inactive) | -6e-05 (inactive) | 0.00662 (inactive) | 9.08% (inactive) | 35.9% (inactive)
25 | CCc1nnc(SCC(=O)NC2CCCCC2)nc1CC | 774 | -14.3% (inactive) | 11.4% (inactive) | 105% | -62.4% (inactive) | 103% | -0.536 (inactive) | 2e-06 (inactive) | 0.00672 (inactive) | -5.14% (inactive) | 5.98% (inactive)
26 | CCCS(=O)(=O)Nc1c(C(=O)O)[nH]c2ccccc12 | 665 | -11.9% (inactive) | -26.1% (inactive) | 108% | -79.9% (inactive) | 147% | -0.415 (inactive) | -3.3e-05 (inactive) | 0.00314 (inactive) | 12.6% (inactive) | 29% (inactive)
27 | CC(=O)O[C@H]1CSC[C@H]1NC(=O)c1ccccc1 | 467 | 10.9% (inactive) | 9.1% (inactive) | 96.2% | 21.9% (inactive) | 111% | -0.509 (inactive) | -1.7e-05 (inactive) | 0.00411 (inactive) | 16.6% (inactive) | 16.9% (inactive)
28 | CCS(=O)(=O)N1CCCC(c2nc(-c3cccc(OC)c3)no2)C1 (stereo not drawn) | 730 | -52% (inactive) | -9.9% (inactive) | 92.1% | -66.1% (inactive) | 104% | -0.535 (inactive) | 1.2e-05 (inactive) | 0.00638 (inactive) | -28.7% (inactive) | -59.2% (inactive)
